Data reported in PubChem BioAssay AID1861 (The Scripps Research Institute Molecular Screening Center, 2009).
Out of some 290,000 compounds screened, about 3,100 (1.1%) were called active. Cut-off read from the data, not from the text of the source: active = inhibition above about 16% (passing the limit was not always enough); inactive = the rest. This excerpt belongs to a sample that is enriched for actives.

Biological target: Neuropeptides B/W receptor type 1 (Homo sapiens) (UniProt P48145)
Assay: blockers of human neuropeptide B/W receptor 1 – cell-based, fluorescence, single concentration, primary screen (AID 1861);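 note: cells stimulated with the agonist NPW; 0% = agonist with vehicle and 100% = vehicle without agonist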
Conditions: GPR7-expressing cells, fluorescence antagonist assay; at 4.4 µM; active compounds read high

Sequence of Neuropeptides B/W receptor type 1 (Homo sapiens) (P48145 whole entry, looked up): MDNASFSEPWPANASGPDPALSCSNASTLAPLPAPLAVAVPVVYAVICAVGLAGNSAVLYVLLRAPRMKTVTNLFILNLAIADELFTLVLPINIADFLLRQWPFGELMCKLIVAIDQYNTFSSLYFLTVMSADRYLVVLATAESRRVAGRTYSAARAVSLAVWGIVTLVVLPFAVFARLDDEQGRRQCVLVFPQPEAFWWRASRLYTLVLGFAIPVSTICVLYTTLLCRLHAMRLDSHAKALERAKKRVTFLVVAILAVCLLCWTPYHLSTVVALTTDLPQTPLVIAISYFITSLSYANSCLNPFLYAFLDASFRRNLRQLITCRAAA

inhibition, inactive:
CC(=O)Nc1ccc(CN2CCC(Oc3ccc(C(=O)N4CCCC4)cc3)CC2)cc1 -2.18%
COc1ccc(C)cc1NC(=O)Nc1ccccc1SC -7.07%
CN(Cc1ccccc1)C(=O)c1ccc(NC2=NC3CS(=O)(=O)CC3S2)cc1 (configuration not stated) -12.5%
O=C(COc1ccc(S(=O)(=O)NCc2ccccc2)cc1)N1CCOCC1 4.86%
OC(CN1C2=NCCCN2c2ccccc21)c1ccc(Br)cc1 (configuration not stated) 13.8%
COc1ccc(OC)c(NC(=O)CN(C)CCOc2ccc(Br)cc2)c1 17.7%
C=CS(=O)c1sc(Cl)c(N2CCOCC2)c1[N+](=O)[O-] (configuration not stated) 3.73%
CCOCCCN1C(=O)C2C(C(=O)Nc3ccc(OCC)cc3)C3C=CC2(O3)C1C(=O)NC1CCCCC1 (configuration not stated) -12.8%
CCOC(=O)C1=C(C)NC(=S)NC1c1cccs1 (configuration not stated) -3.11%
COc1ccc(C2(C)NC(=O)N(CC(=O)c3ccc4c(c3)OCO4)C2=O)cc1 (configuration not stated) 0.08%
COc1cc(OC)c(S(=O)(=O)Nc2ccccc2C(=O)O)cc1S(=O)(=O)Nc1ccccc1C(=O)O -13.8%
O=C(OCC1O[C@@H](OC(=O)c2cc(O)c(O)c(O)c2)[C@@H](OC(=O)c2cc(O)c(O)c(O)c2)[C@@H](OC(=O)c2cc(O)c(O)c(O)c2)[C@@H]1OC(=O)c1cc(O)c(O)c(O)c1)c1cc(O)c(O)c(O)c1 (some centres not stated) -5.26%
CCC(C(=O)Nc1ccc2c(c1)OCCO2)c1ccccc1 (configuration not stated) -8.4%
Cc1ccc(S(=O)(=O)N2CCN(c3ccccc3)CC2)cc1C 0.58%
CCOC(=O)C1Sc2[nH]c(=O)sc2C(c2ccc(Cl)cc2)C1C(=O)OCC (configuration not stated) -3.9%
Cc1ccnc(N2C(=O)c3ccccc3C2Nc2ccc3c(c2)OCCO3)c1 (configuration not stated) -8.69%
CC(=O)NC(C)c1nc2ccccc2n1Cc1ccccc1F (configuration not stated) -2.12%
CCN(CC)CCCNC(=O)c1c(O)c2cc(F)cc3c2n(c1=O)C(C)CC3 (configuration not stated) 4.5%
Cc1nn(C)c(Oc2ccccc2)c1[N+](=O)[O-] -4.53%
O=C(NCCc1c[nH]c2ccc(Cl)cc12)c1ccc([N+](=O)[O-])cc1 7.45%
O=C(Nc1cccc(Br)c1)c1ccc2snnc2c1 6.67%
CCc1ccc(NC(=O)Cn2nnc(C(=O)NCc3ccc(OC)cc3)c2N)cc1 -9.93%
CN(CC(=O)Nc1ccccc1C(F)(F)F)C(=O)Cc1ccccc1F -10.8%
Cc1ccc(S(=O)(=O)CC(=O)Nc2c(C)n(C)n(-c3ccccc3)c2=O)cc1 1.37%
CCCC(=O)Nc1ccc(Cl)c(NC(=O)c2ccc(Br)o2)c1 -14%
COc1cc(CNC2CCCCC2)c(Br)cc1OC1CCCC1 -7.35%
O=C(c1ccccc1)N1CCC(CC2CC(c3ccc(Cl)cc3)=NO2)(C(=O)NCC2CCCCC2)CC1 (configuration not stated) -2.72%
O=C(Nc1ccncc1)c1ccc(Cl)c([N+](=O)[O-])c1 1.68%
N=c1c2c(-c3ccccc3)c(-c3ccccc3)oc2ncn1Cc1ccco1 -7.33%
Brc1ccccc1CN1CCC(Cc2ccccc2)CC1 -13.6%
c1ccc(-c2cc(-c3nnc4sc(-c5ccccn5)nn34)[nH]n2)cc1 -17.3%
Cc1ccccc1/C=C\c1nc(O)c([N+](=O)[O-])c(=O)[nH]1 -0.51%
COc1cccc(CNC(=O)C2CCCN(c3ncnc4c3nc3n4CCCCC3)C2)c1 (configuration not stated) 6.2%
CS(=O)(=O)N(Cc1nc2sc3c(c2c(=O)[nH]1)CCCC3)C1CCCCC1 1.34%
O=C(NCc1nnc(SCC(=O)N2CCCCCC2)o1)c1ccc(F)cc1 -18.2%
Cc1cc(-c2n[nH]c(=S)n2/N=C/C(Br)=C/c2ccccc2)n[nH]1 4.93%
CCOC(=O)N1CCN(S(=O)(=O)c2ccc(OC)cc2)CC1 -0.89%
COc1cc(C(=O)NCc2cc3cc(Cl)ccc3n2C)cc(OC)c1OC -5.99%
CCOc1ccc(C(CC(=O)O)NC(=O)Cc2ccccc2)cc1OC (configuration not stated) -15.8%
CC(=O)NNC(=O)c1csc(Cc2c(Cl)sc3ccc(Cl)cc23)n1 0.26%
COc1cccc(NC(=O)c2ccc(Cn3cc([N+](=O)[O-])cn3)o2)c1 -2.16%
O=C(COc1ccc(Cl)cc1)N1CCN(c2cccc(C(F)(F)F)c2)CC1 -8.3%
CCN(CC)CCN(C(=O)c1ccc(S(=O)(=O)N2CCOCC2)cc1)c1nc2cc3c(cc2s1)OCCO3 -11.1%
CCOCCCNCc1cc(Br)ccc1OCC 10.1%
Cc1ccc(S(=O)(=O)NCc2ccc(C(=O)NC3CCC(C)CC3)cc2)cc1 (configuration not stated) -11.8%
COCCNC(=O)c1ccc2c(c1)ncn2-c1ccc(C)c(Cl)c1 0.48%

inhibition, active:
Cc1cccc(NC(=O)c2cccc(C(=O)Nc3cccc(C)c3C)n2)c1C 36.1%
CCOc1ccc(C(=O)NC(=S)Nc2ccc(N3CCOCC3)c(Cl)c2)cc1[N+](=O)[O-] 21%
Cc1cc(OC(C)C(=O)NC2CC(C)(C)NC(C)(C)C2)c2c(C)cc(=O)oc2c1 (configuration not stated) 27.1%
COc1ccc(S(=O)(=O)N2CCCCC2)cc1Br 20.2%
O=C(OCN1C(=O)c2ccccc2C1=O)/C(=C\c1ccco1)NC(=O)c1ccccc1 19%
COc1ccccc1N1CCN(c2ncnc3sc(C)c(-c4ccccc4)c23)CC1 27%
CCCCCCCCCCOC(=O)Cn1c(COc2cccc(OC)c2)[n+](C)c2ccccc21 65%
CCN1/C(=C/c2ccc3ccc(C)cc3[n+]2CC)Sc2ccccc21 38.4%
CCCC(=O)Nc1nc2ccc(NC(=O)c3c(F)c(F)c(OC)c(F)c3F)cc2s1 36.2%
N=c1n(CCc2ccccc2)c2ccccc2n1Cc1ccccc1F 21.8%
COc1cc(OC)c(-n2cc(-c3ccc(Cl)cc3)[nH]c2=O)cc1Cl 64.5%
